# Assay outcomes (PubChem BioAssay)
# This is a sample that favours compounds with a hit; in the whole collection about 10% have one here.
# GPT2 inhibitor: GPT2 alanine aminotransferase inhibition | AID 1671188 | Recombinant GPT2, coupled pyruvate oxidase/HRP Amplex Red fluorescence | Potency, µM (highest dose often 57.7 µM), hits mostly inhibitors | 100,000 compounds, 0.25% hits | Q8TD30; note: nearly all actives have a fitted effect of over 60% in size
# Target sequence (Q8TD30 whole entry, looked up): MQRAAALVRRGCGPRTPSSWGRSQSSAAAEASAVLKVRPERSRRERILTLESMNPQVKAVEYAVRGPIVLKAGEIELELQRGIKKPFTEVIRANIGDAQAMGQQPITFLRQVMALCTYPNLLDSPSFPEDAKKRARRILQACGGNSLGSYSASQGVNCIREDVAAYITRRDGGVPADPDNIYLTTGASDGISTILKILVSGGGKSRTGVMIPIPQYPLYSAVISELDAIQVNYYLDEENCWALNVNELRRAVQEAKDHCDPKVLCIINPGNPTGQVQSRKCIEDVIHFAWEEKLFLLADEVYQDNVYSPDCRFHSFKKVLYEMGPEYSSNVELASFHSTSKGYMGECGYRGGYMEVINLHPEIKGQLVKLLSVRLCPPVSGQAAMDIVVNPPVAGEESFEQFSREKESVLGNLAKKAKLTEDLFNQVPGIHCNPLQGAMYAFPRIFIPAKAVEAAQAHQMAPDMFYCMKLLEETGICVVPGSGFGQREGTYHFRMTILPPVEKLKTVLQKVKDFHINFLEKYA
#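 Recombinant GPT2 (10ng/uL) with 250uM a-KG and 2mM L-alanine, 30 min at room temperature, in HEPES pH 7.5 buffer. Pyruvate detected by pyruvate oxidase/HRP/Amplex Red fluorescence after 30 min in the dark; AOA (50uM) as positive control.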
# Luciferase inh: Photinus pyralis luciferase inhibition | P08659 | purified P. pyralis luciferase, luminescence, biochemical | Potency, µM (doses to about 115 µM), most hits filed as inhibitors | 76,000 compounds, 2.5% hits | AID 1347043; note: nearly all actives have a fitted effect of over 65% in size
#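 FLuc 10nM, D-luciferin 10uM, ATP 10uM, Mg acetate 10mM, Tris acetate pH 7.5, Tween/BSA; cpd qHTS; enzyme added last; CCD luminescence.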
# hNpr1 antagonist: blocks ANP-stimulated signaling of human Npr1 receptor. P16066. HEK293 hNpr1 GloSensor cGMP, ANP-stimulated luminescence. Potency, µM (highest dose often 46.3 µM), most hits filed as inhibitors. 76,000 compounds, 1.6% hits; calls by dose curve; note: nearly all actives have a fitted effect of over 60% in size
#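 HEK293 cells stably expressing human Npr1 and cGMP GloSensor pGS-40F, loaded 2 h with 2% GloSensor reagent, given compound 30 min at room temperature. Luminescence read before and 20 min after 0.1 nM hNppA.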
# HEK293 tox: HEK 293 cell cytotoxicity | HEK 293 viability, ATP luminescence (CellTiter-Glo), 48-72 h | 94,000 compounds, 6.6% hits | Potency, µM (series often up to 115 µM), actives largely listed as inhibitors; note: nearly all actives have a fitted effect of over 60% in size
#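 Viability of HEK 293 cells, plated at 250 cells/well, was judged by cellular ATP after compound treatment for 48 or 72 hr. Luminescence was imaged 10 min after CellTiter-Glo addition at room temperature.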
# 3T3 cytotox: cytotoxic compounds in NIH 3T3 cells. NIH 3T3 viability, CellTiter-Glo ATP luminescence, 48-72 h. Potency, µM (doses to about 96.7 µM), most hits filed as inhibitors. 94,000 compounds, 4.3% hits; note: nearly all actives have a fitted effect of over 55% in size
#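 Mouse fibroblast NIH 3T3 cells, 400 per well, received compound via pintool and were incubated for 48 or 72 hr prior to CellTiter-Glo ATP luminescence measurement.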
# Hits are given with their value; . = inactive; ? = inconclusive; / = not tested or not shown. Unless noted, calls come from the whole dose curve; as a rule, active = well fitted curve in the direction sought with a large enough effect; inconclusive = small, poorly fitted or top-dose-only effect, or another doubt; inactive = no such curve, though single readings can be large; an effect the other way counts as inactive or inconclusive.
SMILES,GPT2 inhibitor,Luciferase inh,hNpr1 antagonist,HEK293 tox,3T3 cytotox
CN(C)c1cccc(C(=O)NCC2CCN(c3cc(-c4ccc(Cl)cc4)[nH]n3)CC2)c1,?,?,.,?,40µM
Cc1ccc(Nc2ccnc(N3CCCN([S+](=O)([O-])c4cccs4)C3)n2)cc1,.,/,/,25µM,?
CN(C)c1ccc(NC(=O)CCn2ccn3nc4c(c3c2=O)CCCC4)cc1,?,39.8µM,.,?,.
Cc1noc2c(NCc3ccncc3)cc(-c3cccc(C(F)(F)F)c3)nc12,.,.,.,71µM,50µM
CC1=C[C@@H](CN2CCOCC2)[C@H](C(C)C)C[C@H]1Cc1nnc(-c2ccc(N(C)C)cc2)o1,.,.,.,?,?
CC1=C[C@@H](CN2CCN(C)CC2)[C@H](C(C)C)C[C@H]1Cc1nnc(C)o1,.,.,.,?,.
CNC(=O)C1CCN(c2nccc(Nc3ccc(C)cc3)n2)CC1,.,/,/,?,?
Clc1ccc(-c2ccc(CN3CC[C@H]4CC[C@@H](C3)N4)o2)cc1,.,?,.,28µM,28µM
O=C1c2c(nc(COc3cccc(N4CCOCC4)c3)n2Cc2ccccc2)NCCN1CC1CC1,.,.,.,?,?
COc1ccc(-c2cc3c(ccn3C)c(C(=O)NCc3cccnc3)n2)cc1OC,.,?,.,?,?
O=C(Nc1cccnc1)[C@@H]1C[C@@H](c2ccc(F)cc2)N(Cc2ccccc2)C1,.,.,?,?,79µM
O=C(NCc1ccccc1)C1CN(c2ccnc3ccnn23)C1,.,/,/,?,?
COCCn1cnc2ccc(Nc3ccc(C(F)(F)F)cc3)nc2c1=O,.,.,.,?,?
CCn1cnnc1CC1CCCN(C(=O)NCc2ccccc2)C1 (stereo not given),.,/,/,.,.
COc1ccccc1-c1cccc(CN2CCC(NC(=O)c3ccccn3)CC2)c1,.,/,/,?,?
Cc1nn(-c2ccccc2)c2c1C(C(C)C)N(C1CCN(C(=O)c3cccc(Cl)c3)CC1)C2=O (stereo not given),/,/,/,17.8µM,?
COc1cccc(C(=O)N2CCN(c3nccc(Nc4ccccc4Cl)n3)CC2)c1,.,/,/,35µM,?
Fc1ccc(-c2cnc3n2C[C@H](CN(Cc2ccccc2)Cc2ccccc2)OC3)cc1,.,.,.,35µM,28µM
O=C(COc1ccccc1)N1C[C@@H]2OCC(=O)N(Cc3ccc(F)cc3)[C@@H]2C1,.,.,.,.,.
COc1ccc(-c2cc3c(ccn3C(C)C)c(C(=O)NCc3c(C)cc(C)[nH]c3=O)n2)cn1,.,.,.,?,?
O=C(Cc1ccccc1)NCc1ccnc2[nH]ccc12,.,35µM,.,.,.
O=C(Nc1cnc(-c2ccc(C(F)(F)F)cc2)nc1)C1CCOC1 (stereo not given),.,18µM,.,?,?
O=C(c1ccccc1OCC1CCCN(Cc2ccncc2F)C1)N1CCCC1 (stereo not given),.,.,.,.,.
c1cc(-c2cc(-c3ccncc3)c3cncn3c2)c2cc[nH]c2c1,?,.,.,89.1µM,?
O=C(Cc1cccc(Cl)c1)NC1CCCN(c2ccnc3ccnn23)C1 (stereo not given),.,/,/,?,.
SMILES,GPT2 inhibitor,Luciferase inh,hNpr1 antagonist,HEK293 tox,3T3 cytotox
O=c1c2nc(OCc3ccccc3)ccc2ncn1Cc1ccccn1,.,.,.,.,?
O=C(NCc1ccc(F)cc1F)C1CCCCN1Cc1ccc(-c2ccsc2)cc1 (stereo not given),.,/,/,28µM,?
CC(C)(Oc1nn(Cc2cccc(Cl)c2)c2ccccc12)C(=O)N1CCCC1,.,.,.,?,50µM
Cc1ccc(C(=O)N2CCCC(C(=O)N3CCC(c4nc5ncccc5[nH]4)CC3)C2)cc1 (stereo not given),.,/,/,.,.
O=C1[C@@H]2C[C@@H](CN2Cc2ccc(Cl)cc2)Oc2ccccc2N1Cc1ccccc1,.,.,?,63.1µM,31.6µM
COCCOc1ncccc1-c1noc([C@@H]2CCCN2Cc2ccc(OC)cc2O)n1,.,.,.,.,.
CC(C)(C)c1ccc(-c2cc(C[C@H]3CNCC[C@H]3CC(=O)NCCN3CCOCC3)no2)cc1,.,.,.,39.8µM,50.1µM
CC1=C[C@@H](CNS(=O)(=O)c2ccccc2)[C@H](C(C)C)C[C@H]1CC(=O)NCc1ccc(C#N)cc1,?,.,.,?,?
CC(C)CNC(=O)Cc1c[nH]c2ncc(-c3cnn(C)c3)cc12,.,.,.,.,45µM
O=c1cc(N2CCOCC2)oc2c(NCC3CCOCC3)nccc12,.,.,.,.,28µM
Cc1cc2cc(-c3c(C)noc3C)nc(-c3ccc(CO)cc3)c2o1,?,.,.,?,28µM
CC(=O)Nc1ccc(S(=O)(=O)N[C@H]2CO[C@H]3[C@@H]2OC[C@H]3OC(=O)Nc2ccc(C(C)=O)cc2)cc1,?,.,.,.,.
COc1ccc(-c2ccc(C(=O)NCc3ccccn3)cc2)nn1,/,/,/,.,.
CCCNC(=O)[C@@H]1Cc2cn(Cc3c(C)noc3C)c3cccc(c23)[C@H](CC(C)C)N1,.,.,.,25µM,71µM
COc1ccc(NC(=O)N2CCc3c(c4ccccc4n3C)C2)cc1,.,?,.,?,?
COC(=O)CNC(=O)c1nc2cccnc2n(-c2ccc(OC)cc2)c1=O,.,/,/,.,.
O=C(c1ccccn1)N1CCC(CCOc2ccccc2F)C1 (stereo not given),.,.,.,.,?
COc1ccc(NC(=O)c2nc3sccn3c2-c2ccccc2)cc1,.,/,/,?,?
CC1=C[C@@H](CN2CCC(C(N)=O)CC2)[C@H](C(C)C)C[C@H]1Cc1nnc(-c2ccc(N(C)C)cc2)o1,.,.,.,40µM,35µM
CC1(C)[C@H](Cc2cc(CN3CCOCC3)on2)C[C@@H]1NCc1ccc(CO)o1,.,.,.,.,.
O=C(NC1CCCc2c1cnn2-c1ccc(F)cc1F)c1c(F)cccc1Cl (stereo not given),.,.,?,35µM,?
CCCN1CCC2(CCN(C(=O)c3ccc(C)cc3)CC2)Oc2ccccc21,.,.,.,?,?
O=C(NC1CCN(c2cc(-c3ccccc3)[nH]n2)CC1)c1ccsc1,.,?,.,79µM,.
O=C(NCCN1CCOCC1)c1nc2sccn2c1-c1ccccc1,.,/,/,.,.
O=C(c1cc(-c2cccc(C(F)(F)F)c2)c2nncn2n1)N1CCCC1,.,/,/,.,.
COc1cc(OC)cc(OCc2nc3c(n2Cc2ccccc2)C(=O)N(Cc2cccc(Cl)c2)CCN3)c1,.,.,.,40µM,22µM
